The source of these data is PubChem BioAssay AID651800 (The Scripps Research Institute Molecular Screening Center, 2012).

Out of some 360,000 compounds screened, about 1,300 (0.36%) were called active. The full list was thinned out, with actives kept by preference. A number with no mark means an inactive call. Cut-off read from the data, not from the text of the source: active = inhibition above about 19%; inactive = the rest.

For the test, the system named is T-cell receptor (TCR). The test is described as follows: small molecules blocking TCR binding to CD3 – biochemical, fluorescence, TAMRA-labeled TCR probe, primary screen (AID 651800).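 Note: recombinant mutant TCR 2C K166C tagged with TAMRA read by polarization; 0% = receptor in buffer alone and 100% = receptor with positive control.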 The following applies: at 9.4 µM, active compounds read high.
The term inhibition denotes the change of the read-out against control, counted positive when it falls. For the compound `CCCCNc1cccc2c1S(=O)(=O)N[C@@H](C)CO2`, the inhibition is 2.35%.
Consider `O=C(N[C@H](C(=O)N1CCC[C@H]1C(=O)NCCc1ccccc1Cl)c1ccccc1)c1ccccc1`, for which the inhibition was 7.43%.
The same measure for `Oc1ccc(/C=N/N(Cc2ccccc2)c2ccccc2)cc1`: 7.05%; for `Nc1[nH]c(C(=O)c2ccc(Br)cc2)c(-c2ccc3c(c2)OCO3)c1C(=O)NCCc1c[nH]c2ccccc12`: -5.65%; for `COc1ccccc1N(CC(=O)N/N=C(\C)c1ccccc1O)S(=O)(=O)c1ccc(C)cc1`: 26.6% (active).
The same measure for `Cc1ccc(CNC(=O)COc2ccc3c(c2)CCC3)cc1`: 1.31%; for `COc1ccccc1C(CNC(=O)c1ccc(C)c(S(=O)(=O)N2CCCCC2)c1)N(C)C` (stereo unspecified): -9.01%.
As to `CC(=O)NCc1ccc(S(=O)(=O)NC2CCN(Cc3ccccc3)CC2)cc1`, the inhibition was 0.98%.
For `COc1ccc(-c2ccc3c(n2)CCCN3S(=O)(=O)c2ccc(C)cc2)cc1` the value was -3.11%.
`N#Cc1ccc(OCCCN2CCC(C(O)(c3ccccc3)c3ccccc3)CC2)c(F)c1`: the inhibition was -1.37%.
Turning to `CC(c1ccccc1)n1c(NCCCn2ccnc2)nc2c1c(=O)[nH]c(=O)n2C` (stereo unspecified), the inhibition was 5.62%.
`Nc1nc2c(ncn2[C@@H]2O[C@H](C(=O)N[C@H](Cc3ccccc3)C(=O)NCC3CCCCC3)[C@@H](O)[C@H]2O)c(=O)[nH]1`: the inhibition was -5.72%.
For `C=CCN=C1NC(c2cccc(C(F)(F)F)c2)C(C(=O)OC)=C(C)N1C` (stereo unspecified) the value was -6.24%.
As for `CN1c2ccc(C=O)c3c(C=O)ccc(c23)N(C)C1(C)C`, the inhibition was 35% (active).
Consider `COc1ccc(-c2c(-c3cc(OC)cc(OC)c3)n(C)c3ccc(-c4ccn[nH]4)cc23)cc1`, for which the inhibition is 23.9% (active).
As for `CC(C)(C)C(c1nc2ccccc2[nH]1)n1c(Cc2csc3ccccc23)nc2ccccc21` (stereo unspecified), the inhibition was 5.18%.
Consider `CCCCNC(=S)NNC(=O)c1cc(C)on1`, for which the inhibition is 11.9%.
`Cc1cccc(C(=O)Nc2ccc3c(c2)C(=O)N(CC(C)C)C3=O)c1`: the inhibition is -1.41%.
In the case of `Cc1nn(C)cc1N1C(=O)c2cccc3c(N)ccc(c23)C1=O`, the inhibition is 38% (active).
For `CN1CCCCC(NC(=O)C(C)(C)C)C1=O` (stereo unspecified) the value was -0.73%.
The same measure for `COC(=O)c1cc2c(c3c4cc(F)ccc4n(S(=O)(=O)c4ccccc4)c13)C(=O)N(Cc1ccccc1OC)C2`: 2.91%; for `CC(=O)N/N=C(\C)c1ccc(Br)cc1Br`: 2.37%.
For `C#CCOCCOCCOCCNc1nc(N2CCN(C(=O)C([C@@H](C)CC)n3cc(C(N)COC(=O)C(F)(F)F)nn3)CC2)nc(N2CCN(C(=O)[C@H](Cc3ccc(O)cc3)n3cc(C(N)[C@H](C)CC)nn3)CC2)n1` (stereo partly specified) the value was 1.55%; for `CCOc1ccccc1C(=O)N1CCC[C@@H]1C(=O)N1CCC[C@H]1C(=O)NCc1ccccc1`, -2.28%.
For `CCOc1c(OC)cccc1C(=O)NCC1(c2ccccc2)CCCC1`, the inhibition is -3.45%.
The same measure for `Cc1ccc(Cc2cnc(N)s2)o1`: 20.7% (active); for `CC(C)(C)c1ccc(S(=O)(=O)NCC2CCN(C(=O)C(=O)c3cc4ccccc4o3)CC2)cc1`: -7.28%; for `OC(c1ccccc1)(c1ccccc1)C1CCN(CCCOc2ccc(-c3ccsc3)cc2)CC1`: 2.16%.
For the compound `COc1cc(/C=C(/NC(=O)c2ccccc2)C(=O)Nc2cccc(O)c2)c([N+](=O)[O-])cc1OC`, the inhibition is -4.87%.
For `COC(=O)c1cc(Oc2ccc(S(=O)(=O)N3CCOCC3)cc2[N+](=O)[O-])cc(C(=O)OC)c1` the value was 7.58%; for `COc1ccc(C2=CN(Cc3ccccc3)C(c3ccc(OC)cc3)CC2=O)cc1` (stereo unspecified), -0.11%.
For `Cc1cc2occ(CC(=O)NNC(=O)c3ccccc3F)c2cc1C`, the inhibition was 2.71%.
`COC(=O)C1=C(C)N(Cc2ccccc2C(F)(F)F)C(=NCc2ccc(OC)cc2)NC1c1cccc(C(F)(F)F)c1` (stereo unspecified): the inhibition is 6.08%.
Consider `Cc1c(Cl)cccc1NC(=O)CCC(=O)N/N=C/c1ccco1`, for which the inhibition was 1.69%.
For `COc1ccc(C(=O)NC(=S)NNC(=O)CCc2ccccc2)cc1`, the inhibition was 101% (active).
The same measure for `CCN(CC(=O)Nc1ccc2c(c1)OCO2)S(=O)(=O)c1ccccc1`: -7.59%; for `CN[C@H]1C[C@H]2c3[nH]c4c(-c5ccccc5)cccc4c3CCN2C(=O)[C@H]1[C@H](C)O`: 2.21%.
Consider `COc1ccccc1CCn1cnc(-c2ccccc2)c1C(C)C`, for which the inhibition is 0.67%.
As for `COc1cc(OC)cc(C(=O)N[C@H](C(=O)Nc2nc3ccccc3[nH]2)C(C)C)c1`, the inhibition is -1.15%.
As to `Cc1cc(N2CCN(C(=O)OC(C)(C)C)C[C@H]2C)ccc1N1CCN(Cc2ccccc2)[C@H](C)C1`, the inhibition is -1.77%.
For `O=C(N/N=C/c1ccco1)c1ccc(C(=O)N/N=C/c2ccco2)o1` the value was 21.8% (active); for `COC(=O)[C@]1(Cc2ccccc2)NC=C(C(=O)c2ccccc2)[C@@H]1c1cccc(OC)c1`, -0.52%; for `Clc1cccc2c1C1CC2CCN1Cc1ccccc1` (stereo unspecified), -2.68%.
The same measure for `COC(=O)[C@]12C[C@H](CC(=O)NCCC(C)C)C(=O)N(CCc3ccc(OC)c(OC)c3)C1=C[C@H](C(C)(C)C)O[C@@H]2C`: -1.41%; for `COc1ccc(C(=O)NNc2cc(C)nc(NNC(=O)c3ccc(OC)cc3)n2)cc1`: 19.4% (active); for `CC[C@H](NC(=O)[C@H](Cc1ccccc1)NC(=O)[C@H]1O[C@@H](n2cnc3c(=O)[nH]c(N)nc32)[C@H](O)[C@@H]1O)c1ccccc1`: 1.67%.
Take `C[C@H](O)[C@@H]1CN2CCc3ccc(-c4ccc5c(c4)OCO5)cc3[C@@H]2C[C@@H]1N(C)C(=O)C1CCCCC1`: the inhibition is 8.65%.
Turning to `C=CCn1c(=O)c(C(=O)Nc2ncccc2O)c(O)c2ccccc21`, the inhibition was 29.1% (active).
For `Cc1cc(OC(=O)NCCc2ccc(F)cc2)ccc1F` the value was 1.4%.
For `CCCCCCCCN1C(=O)[C@@H](CC(=O)N2CCN(C(=O)OCC)CC2)C[C@@]2(C(=O)OC)C1=C[C@H](C1CCCC1)O[C@@H]2C` the value was 6.64%; for `O=C(Nn1c(SCc2ccc([N+](=O)[O-])cc2)nc2ccccc2c1=O)c1ccc(F)cc1`, 4.61%.
